The campaign covered roughly 310,000 compounds. About 14,000 (4.5%) showed an effect of 50% or more. The effect is printed as a negative number. The entries come from a sample that favours strong results as a whole.
biological target: human ether-à-go-go-related gene (hERG) potassium channel (human, UniProt Q12809); test: primary screen, population patch clamp on CHO cells stably expressing hERG; higher = less effect of the substance
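Further: peak tail current of the secondary pulse compared with the same well before compound.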

Chain of human ether-à-go-go-related gene (hERG) potassium channel (Q12809 whole entry, looked up): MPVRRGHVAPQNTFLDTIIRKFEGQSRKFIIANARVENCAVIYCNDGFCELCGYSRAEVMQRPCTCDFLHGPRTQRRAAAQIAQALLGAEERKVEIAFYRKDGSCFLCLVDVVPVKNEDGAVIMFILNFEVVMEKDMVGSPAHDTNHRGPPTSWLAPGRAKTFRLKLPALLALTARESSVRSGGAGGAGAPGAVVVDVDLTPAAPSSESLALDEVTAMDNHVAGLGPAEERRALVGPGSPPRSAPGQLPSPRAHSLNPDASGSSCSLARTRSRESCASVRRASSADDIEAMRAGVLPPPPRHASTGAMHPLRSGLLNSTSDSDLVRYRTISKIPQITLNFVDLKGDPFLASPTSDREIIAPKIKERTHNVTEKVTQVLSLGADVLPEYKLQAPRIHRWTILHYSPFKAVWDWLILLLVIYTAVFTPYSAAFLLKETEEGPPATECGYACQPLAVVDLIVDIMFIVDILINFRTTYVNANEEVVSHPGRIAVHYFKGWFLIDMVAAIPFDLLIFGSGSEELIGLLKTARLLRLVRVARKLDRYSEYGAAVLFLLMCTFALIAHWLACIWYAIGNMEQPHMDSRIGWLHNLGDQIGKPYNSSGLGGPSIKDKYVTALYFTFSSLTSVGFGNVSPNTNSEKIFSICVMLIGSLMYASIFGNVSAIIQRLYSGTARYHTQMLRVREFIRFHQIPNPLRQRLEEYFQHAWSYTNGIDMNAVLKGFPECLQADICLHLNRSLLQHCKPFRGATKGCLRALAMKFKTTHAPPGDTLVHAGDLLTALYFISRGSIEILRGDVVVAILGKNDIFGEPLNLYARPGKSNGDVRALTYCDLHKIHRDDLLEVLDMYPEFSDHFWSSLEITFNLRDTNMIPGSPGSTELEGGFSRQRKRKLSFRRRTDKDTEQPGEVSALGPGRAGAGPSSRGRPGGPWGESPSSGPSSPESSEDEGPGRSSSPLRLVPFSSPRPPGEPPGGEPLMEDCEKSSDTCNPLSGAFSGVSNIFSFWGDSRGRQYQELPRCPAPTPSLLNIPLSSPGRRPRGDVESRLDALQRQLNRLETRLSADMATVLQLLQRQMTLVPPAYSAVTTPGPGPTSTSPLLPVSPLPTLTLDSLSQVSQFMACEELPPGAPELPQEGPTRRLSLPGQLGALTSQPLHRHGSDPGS

In order of falling “hERG current change (%, negative = inhibition) at 10uM” value:
1. Cc1cccc(NC(=O)c2ccco2)c1C  22.4%
2. O=C(NCc1ccc(F)cc1)C1CCCN(S(=O)(=O)c2cccc3nonc23)C1 (stereo not drawn)  19.6%
3. O=C(/C=C/c1ccco1)Nc1ccc(Oc2ccc(Cl)cc2)cc1  16.1%
4. CCOC(=O)CC1C(=O)NCCN1C(=O)c1c(F)cccc1F (stereo not drawn)  16.1%
5. CC(=O)C(C(C)=O)C(c1ccccc1)c1nc2ccccc2[nH]c1=O (stereo not drawn)  14.1%
6. COc1ccc2cc(CCNC(=O)C(C)C)c(=O)[nH]c2c1  13.4%
7. COc1ccc(S(=O)(=O)NCc2ccccn2)cc1Br  12.5%
8. COc1ccc(C(=O)N/C(=C/c2ccc(Cl)cc2)C(=O)Nc2ccc(C(=O)O)cc2)cc1  11.4%
9. COc1ccccc1C(=O)C1CCCN(C(=O)c2ccccc2Cl)C1 (stereo not drawn)  10.4%
10. O=C(NCc1ccccn1)C1CC(=O)N(C2CCCC2)C1 (stereo not drawn)  9.62%
11. CCN1C(=O)/C(=C/c2cc(C)n(C)c2C)SC1=Nc1ccc(OC)cc1  9.24%
12. O=C(c1ccc(CS(=O)(=O)c2ccc(Br)cc2)o1)N1CCN(c2ccc(F)cc2)CC1  6.91%
13. Cc1cc(NC(=O)Cn2cnc3c(nnn3-c3cccc(F)c3)c2=O)no1  5.01%
14. O=C(O)/C=C/c1cn(-c2ccccc2)nc1-c1ccccc1  3.71%
15. Cc1ccc2sc(N(CCCN(C)C)C(=O)c3nc4ccccc4s3)nc2c1C.Cl  3.59%
16. COc1ccc(F)cc1C(=O)C1CCCN(C(=O)CCc2ccccn2)C1 (stereo not drawn)  2.48%
17. Cc1c(Cl)cccc1NC(=S)N1CCN(c2ccc([N+](=O)[O-])cn2)CC1  2.33%
18. C/C(=N\NC(=O)c1cccc(N/N=C(\C)c2ccc([N+](=O)[O-])cc2)c1)c1ccc([N+](=O)[O-])cc1  1.39%
19. CC1=C(C#N)C(c2ccccc2)C2=C(N1)c1ccccc1C2=O (stereo not drawn)  1.22%
20. C/C(=N\NC(=O)C(C)Sc1ccccc1)c1ccc([N+](=O)[O-])cc1 (stereo not drawn)  -3.27%
21. O=C(CNC(=O)c1ccc(S(=O)(=O)N2CCCC2)cc1)N/N=C/c1ccc(Cl)cc1Cl  -3.34%
22. Cc1ccccc1NN1C(=O)C=CC1=O  -8.26%
23. COc1ccc(/C=C(\NC(=O)c2ccc(C)cc2)C(=O)NCC2CCCO2)cc1 (stereo not drawn)  -8.44%
24. COc1ccc(CNC(=O)CN2C(=O)CC(c3ccccc3)=Nc3ccccc32)cc1  -8.66%
25. CC(=O)NCCC(=O)Nc1nc(-c2ccccc2Cl)cs1  -9.76%
26. Cc1ccc(S(=O)(=O)Cc2ccc(C(=O)N3CCN(c4cc(C)ccc4C)CC3)o2)cc1  -18.7%
27. COc1ccccc1C(=O)C1CCCN(Cc2cccc(OCCO)c2)C1 (stereo not drawn)  -19.6%
28. COc1ccc(F)cc1C(=O)C1CCCN(Cc2cnc(C)s2)C1 (stereo not drawn)  -21%
29. Cc1ccccc1NCCC(=O)Nc1ccc(F)cc1  -21.4%
30. COc1ccc(N2CCN(C(=O)c3ccc(CS(=O)(=O)c4ccccc4C)o3)CC2)cc1  -21.5%
31. CN(C)CCN(C(=O)c1cccc2ccccc12)c1nc2cc3c(cc2s1)OCO3.Cl  -22.3%
32. CN(C)CCN(C(=O)c1cccs1)c1nc2cc3c(cc2s1)OCCO3.Cl  -23.6%
33. COc1ccc(F)cc1C(=O)C1CCCN(Cc2cnc(N3CCCC3)s2)C1 (stereo not drawn)  -29.4%
34. COc1ccc(C(=O)N/C(=C\c2ccc(Cl)cc2)C(=O)NCC2CCCO2)cc1 (stereo not drawn)  -38%
35. CCOc1ccc(C(=O)Nc2cccc(-n3cnnn3)c2)cc1OCC  -40.4%
36. COc1ccccc1C(=O)C1CCCN(Cc2ccc(Oc3ncccn3)cc2)C1 (stereo not drawn)  -40.6%
37. Cc1ccccc1S(=O)(=O)Cc1ccc(C(=O)N2CCN(c3ccccc3F)CC2)o1  -40.7%
38. CN(C)CCCN(C(=O)c1cc(Cl)sc1Cl)c1nc2cc3c(cc2s1)OCO3.Cl  -41.9%
39. COC(=O)c1ccc(CN2CCCC(C(=O)c3ccccc3OC)C2)cc1 (stereo not drawn)  -43.1%
40. Cc1ccc2nc(N(CCCN(C)C)C(=O)c3ccc(Br)s3)sc2c1.Cl  -44.3%
41. COc1ccc(/C=C(/NC(=O)c2ccccc2)C(=O)NCc2ccncc2)cc1  -44.5%
42. C/C(=N\NC(=O)C(C)Nc1cccc(Cl)c1)c1ccc([N+](=O)[O-])cc1 (stereo not drawn)  -50.5%
43. COc1ccc(F)cc1C(=O)C1CCCN(Cc2ccc(O)cc2)C1 (stereo not drawn)  -52%
44. CN(C)CCCN(C(=O)c1cccs1)c1nc2cc3c(cc2s1)OCO3.Cl  -56.8%
45. COc1ccc(F)cc1C(=O)C1CCCN(Cc2ccc(Oc3ncccn3)cc2)C1 (stereo not drawn)  -64.2%
46. Cc1ccccc1S(=O)(=O)Cc1ccc(C(=O)N2CCN(c3ccc(F)cc3)CC2)o1  -64.3%
47. COc1ccc(C(=O)N/C(=C/c2ccc(Cl)cc2)C(=O)NCc2ccncc2)cc1  -65.4%
48. COc1ccc(/C=C(/NC(=O)c2ccc(C)cc2)C(=O)NCc2ccncc2)cc1  -66.2%
49. COC(=O)c1ccc(CN2CCCC(C(=O)c3cc(F)ccc3OC)C2)cc1 (stereo not drawn)  -68%
50. CN(C)CCCN(C(=O)c1ccc(Cl)s1)c1nc2cc3c(cc2s1)OCO3  -69%
51. Cc1ccc(S(=O)(=O)Cc2ccc(C(=O)N3CCN(c4ccc(F)cc4)CC3)o2)cc1  -69.5%
52. CN(C)CCCN(C(=O)c1ccc([N+](=O)[O-])s1)c1nc2cc3c(cc2s1)OCCO3.Cl  -71.3%
53. Cc1ccc2sc(N(CCCN(C)C)C(=O)c3ccc(Br)s3)nc2c1C.Cl  -71.7%
54. CCOc1ccc(CN2CCCC(C(=O)c3ccccc3OC)C2)cc1 (stereo not drawn)  -82%
